In PubChem BioAssay (NCI):
The panel holds about 83,000 compounds, 20% with a hit somewhere; the sample as a whole holds those more often.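 Results are percent growth after 48 hours of single-concentration exposure. 100 means growth as in untreated cells, lower positive values show inhibition; negative values down to -100 show cell death.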 Unmarked numbers belong to inactive results. The source made the active and inactive calls. The calls were made as follows: active = growth percent below 10; inactive = the rest.

Legend:
Experiment in all cases: NCI-60 one-dose screen, 48 h (100 = growth as untreated, 0 = no growth, -100 = all killed)
Conditions in all cases: 10 µM unless noted
HCT-15 colon = test system: HCT-15 colon
HT29 colon = test system: HT29 colon
SNB-75 CNS = test system: SNB-75 CNS
SNB-19 CNS = test system: SNB-19 CNS
U251 CNS = test system: U251 CNS
PC-3 prostate = test system: PC-3 prostate
SK-MEL-5 melanoma = test system: SK-MEL-5 melanoma
UACC-62 melanoma = test system: UACC-62 melanoma
LOX IMVI melanoma = test system: LOX IMVI melanoma
SK-MEL-28 melanoma = test system: SK-MEL-28 melanoma
SK-MEL-2 melanoma = test system: SK-MEL-2 melanoma
EKVX NSCLC = test system: EKVX NSCLC
SN12C renal = test system: SN12C renal
UO-31 renal = test system: UO-31 renal
TK-10 renal = test system: TK-10 renal
ACHN renal = test system: ACHN renal
CAKI-1 renal = test system: CAKI-1 renal
A498 renal = test system: A498 renal
CCRF-CEM leukemia = test system: CCRF-CEM leukemia
MOLT-4 leukemia = test system: MOLT-4 leukemia

Row | SMILES | growth (HCT-15 colon) | growth (HT29 colon) | growth (SNB-75 CNS) | growth (SNB-19 CNS) [%] | growth (U251 CNS) [%] | growth (PC-3 prostate) | growth (SK-MEL-5 melanoma) | growth (UACC-62 melanoma) [%] | growth (LOX IMVI melanoma) [%] | growth (SK-MEL-28 melanoma) [%] | growth (SK-MEL-2 melanoma) [%] | growth (EKVX NSCLC) [%] | growth (SN12C renal) [%] | growth (UO-31 renal) [%] | growth (TK-10 renal) | growth (ACHN renal) [%] | growth (CAKI-1 renal) [%] | growth (A498 renal) | growth (CCRF-CEM leukemia) [%] | growth (MOLT-4 leukemia)
1 | CCCCOc1nc2c(C)cccc2cc1C1CNC(=O)c2ccccc2N1 (centres undefined) | 43.4% | 61.4% | 56.6% | 47 | 63.7 | 40.1% | 43.4% | 29.1 | 60.8 | 66.4 | 62.8 | 61.9 | 70.9 | 67.8 | 98.7% | 66.3 | 52.1 | 55.3% | 34.3 | 39%
2 | COc1ccc(/C=c2\sc3n(c2=O)C2C(NN=3)N(C)C(=O)N2C)cc1 (centres undefined) | 28.5% | 8.76% (active) | -20.5% (active) | 33.9 | 29.3 | 25.4% | 6.02% (active) | 41.9 | 44.3 | 54.7 | 39.6 | 56.7 | 42.3 | 46.4 | 54.8% | 45 | 31.5 | -21.3% (active) |  | 26.5%
3 | Cc1cc(NC(=O)COC(=O)c2sc3cc(F)ccc3c2Cl)no1 | 106% | 114% | 104% | 103 | 106 | 101% | 110% | 90.2 | 103 | 121 | 44.8 | 105 | 107 | 39.2 | 125% | 106 | 110 |  | 66.9 | 108%
4 | Cc1ccc(S(=O)(=O)N2CCC(C(=O)Nc3ccc(F)cc3F)CC2)cc1 | 103% | 75.5% | 93.2% | 86.5 | 101 | 93.9% | 64.8% | 86.4 | 82.3 | 122 | 34.2 | 94.6 | 90.7 | 37.6 | 85.3% | 107 | 97.8 |  | 101 | 79.2%
5 | CC(Cc1nnc(SCC(=O)Nc2ccc(I)cc2)n1N)c1ccccc1 (centres undefined) | 103% | 111% | 260% | 96.6 | 92.7 | 90.2% | 94.3% | 66.8 | 83.7 | 133 | 69.8 | 82.5 | 98.4 | 74.1 | 89.9% | 86.5 | 104 | 99.9% | 54.9 | 93.4%
6 | CCN1C(=O)N(CC)C2C1NN=c1s/c(=C3\C(=O)N(C4CCCC4)c4ccccc43)c(=O)n12 (centres undefined) | 15.8% | 1.3% (active) | -21.9% (active) | 34.9 | 18.3 | 25.3% | 12.7% | 34.9 | 30.3 | 57.9 | 41.3 | 56.1 | 31.6 | 37.2 | 24.4% | 31.9 | 32.1 | -25.9% (active) |  | 7.37% (active)
7 | O=C(O)C(=Cc1c2ccccc2cc2ccccc12)C(=O)O | 106% | 105% | 104% | 101 | 101 | 97.2% | 104% | 93.5 | 86.8 | 114 | 104 | 104 | 101 | 82 | 93.3% | 97.6 | 99.9 |  | 101 | 92.4%
8 | CCC(c1ccc(OC)cc1)C(CC)c1ccc(OCC[N+](C)(C)C)cc1 (centres undefined) | 91.5% | 28.4% | 40% | 19.3 | 18.9 | 45.3% | 15.4% | 30.3 | 42.9 | 45.1 | 94 | 81.1 | 34.1 | 82.2 | 76.4% | 91 | 99.2 | 93.2% | 58.8 | 51.8%
9 | CC1CCc2c(sc(NC(=O)CSc3nnc4ccccn34)c2C(N)=O)C1 (centres undefined) | 106% | 117% | 104% | 115 | 108 | 106% | 99.3% | 101 | 90.5 | 137 | 48.4 | 150 | 102 | 110 | 179% | 96.7 | 95.7 | 133% | 101 | 108%
10 | CC(Br)C(OC(=O)c1ccccc1Cl)c1cc2c(cc1Br)OCO2 (centres undefined) | 86.9% | 85.5% | 67.4% | 93.7 | 95.9 | 82.8% | 87% | 72.5 | 92.1 | 94.5 | 90.4 | 76.6 | 98.9 | 49.1 | 82.1% | 88.2 | 70 |  | 103 | 75.6%
11 | Nc1nc(-c2cc3ccccc3o2)cc(=O)c(=O)[nH]1 | 103% | 99.7% | 102% | 86.6 | 91.9 | 97.7% | 90.4% | 94.6 | 98.6 | 112 | 98.9 | 99.7 | 106 | 110 | 103% | 94.3 | 91.9 | 99.2% | 84.2 | 96.6%
12 | CCCCCCCC/C=C\CCCCCCCCOc1ccccc1CCOP(=O)(O)OCC[N+](C)(C)C | 46.7% | 10.9% | 55.4% | 20.1 | 13.3 | 0.679% (active) | 69.5% | 54.2 | 60.6 | 89.1 | 84.6 | 91.7 | 70.1 | 65 | 1.11% (active) | 80.6 | 26.9 | 82.7% |  | 11.5%
13 | Cc1ccc2c(c1)ncn2-c1ncnc2c1CC(C)c1ccccc1N2C (centres undefined) | 8.43% (active) | 0.836% (active) | 43.9% | 37.6 | 12.1 | 20.9% | -49.2% (active) | 21.5 | 20.8 | 44.4 | 32.7 | 40.8 | 21.2 | 26.9 | 8.21% (active) | 20.2 | 19.6 |  | 13.3 | 12%
14 | COc1cc2c(cc1OCCCCn1c(-c3cc(=O)c4ccccc4o3)nc3ccccc31)N=C[C@@H]1CCCN1C2=O | 106% | 102% | 101% | 93.1 | 75.3 | 94.9% | 93.6% | 99.4 | 68.5 | 124 | 26.7 | 129 | 102 | 35.8 | 157% | 93.1 | 82.8 |  | 49.4 | 82.4%
15 | COc1ccc(/C=C(\C#N)c2ccc([N+](=O)[O-])cc2)c2ccccc12 | 75.7% | 76.8% | -16% (active) | 24.3 | 27 | 62.5% | 74.9% | 37.1 | 70.2 | 59.2 | 59.8 | 52.9 | 41.4 | 66.5 | 88.1% | 37.9 | 64.3 | 60% | 83 | 88.3%
16 | COc1cc2oc(-c3cccc(NC(=O)Nc4ccc5c(c4)OCO5)c3)cc(=O)c2c(OC)c1OC | 42.1% | 48.2% | 21.4% | 83.5 | 62.1 | 45.6% | 45.6% | 62.1 | 38.9 | 74.2 | 71.7 | 86.2 | 49.5 | 17.8 | 56% | 47.1 | 48.6 |  |  | 54.8%
